A selection: hits, their analogues and other compounds. The true share with any hit is near 2.8%.
HIF-2a inh = HIF-2a inhibition | 786-0 RCC cells HIF-2a reporter, luciferase luminescence, overnight | 0.72% of 360,000 active | inhibition, % at 18.8 µM;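 active = inhibition of the luminescence signal of 40% or more relative to plate controls, in a single-dose primary screen at 18.75 µM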
Shn3 inh set2 = Schnurri-3 reporter inhibition in Clone20 osteoblasts; 0.52% of 360,000 active; inhibition, % at 12.5 µM; AID 588674; Clone20 osteoblast Shn3 3'UTR firefly luciferase, 24 h;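 active = mean inhibition of at least 75% with every replicate also reaching 75%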
Peg3 promoter = reduces Peg3 promoter-driven luciferase expression in HeLa; 1.7% of 360,000 active; inhibition, % at 20 µM; AID 588405; HeLa PEG-Prom luciferase reporter, luminescence, overnight;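 active = inhibition of at least 50% at 20 µM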
MITF TRPM1 inh = inhibitors of MITF-driven TRPM1 promoter in melanoma cells. SK-MEL-5 TRPM1 promoter luciferase, 24 h. inhibition, % at 12.5 µM. 0.83% of 330,000 active. AID 488899;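 active = mean inhibition across replicates of 60% or more, whatever share of single replicates reaches that level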
KKLEB tox = counter-screen for CF NF-kB inhibitors: cytotoxicity. KKLEB CF airway cells viability, ATPlite luminescence, overnight; stronger effect = lower value; cells stimulated with P. aeruginosa culture filtrate. activity change (cytotoxicity), % at 5 µM. 0.36% of 360,000 active. AID 602141;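 active = corrected activity change at or below -50% at 5 µM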
CF NFkB block = cystic fibrosis NF-kB activation inhibition; AID 588850; inhibition, % at 5 µM; KKLEB NF-kB-GFP reporter, PAF-induced, GFP fluorescence overnight; 0.86% of 360,000 active;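 active = at least 50% inhibition at 5 µM, scaled per plate between neutral and stimulator controls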;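 also: PAF is a Pseudomonas aeruginosa culture filtrate used as stimulus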
Each line names hits and unclear results; the compound was inactive in the other large screens.

Clc1ccccc1OCc1nnc(-c2ccccc2Br)o1	none
CCC(CO)[n+]1c(C)cc(/C=C2\Sc3ccccc3N2Cc2ccccc2)cc1C (configuration not stated)	Peg3 promoter 62, MITF TRPM1 inh 82
Cc1ccc(S(N)(=O)=O)cc1	none
CCCCCc1ccc(-c2ccc(/C=C/C(=O)O)cc2)nc1	HIF-2a inh 74.5
O=C1C(=O)N(Cc2cccnc2)C(c2cccc(Br)c2)/C1=C(/O)c1ccc2c(c1)OCO2 (configuration not stated)	none
CN(C)CCCNc1nc2sc3c(c2c(=O)n1CCc1ccccc1)CCCCC3	Peg3 promoter 113, MITF TRPM1 inh 65
CN1CCN(C(=O)CCN2C(=O)/C(=C\c3ccc(Cl)cc3)SC2=S)CC1	none
COc1ccc(N(CC(=O)N2CCN(Cc3ccccc3)CC2)S(C)(=O)=O)cc1Cl	none
COc1ccc(NC(=O)c2cc(-c3sc(NC(=O)c4ccccc4)nc3C)n(Cc3ccccc3)n2)cc1	none (no result: Shn3 inh set2, Peg3 promoter, MITF TRPM1 inh, KKLEB tox, CF NFkB block)
COc1ccc(-c2nnc3n2N=C(C)CS3)cc1	none
O=C1/C(=C\c2ccccc2)SC(=S)N1CCC(=O)N1CCCCC1CCO (configuration not stated)	none
CC1(C(=O)NS(=O)(=O)c2ccc(Cl)s2)CCN1C(=O)C1(c2ccc(Cl)cc2)CCC1 (configuration not stated)	none (no result: MITF TRPM1 inh)
COc1ccc2[nH]c3c(=O)n(N)c(=O)[nH]c3c2c1	none
CCOc1cc(/C=C2/C(=O)ON=C2C)ccc1OCc1ccccc1F	Peg3 promoter 96.8
CCN(CC)CCNC(=O)CSc1c2c(nc3cc(Cl)ccc13)CCCC2	Peg3 promoter 78
O=C(NNC(=O)c1ccccc1[N+](=O)[O-])c1ccc(NS(=O)(=O)c2cccs2)cc1	none
Nc1c(N2CCCC2)cc(Cl)c2nonc12	MITF TRPM1 inh 74
CCOC(=O)c1ccccc1Nc1cn(C(C)=O)c2ccccc12	none
CCCCCCn1ccc(=N)cc1	Shn3 inh set2 86
O=C(CSc1nccc(=O)[nH]1)Nc1cc(C(F)(F)F)ccc1N1CCOCC1	none
CC(C)(C)c1ccc(CC(=O)N2CCC2(C)C(=O)Nc2cccc3ccccc23)cc1 (configuration not stated)	none (no result: MITF TRPM1 inh)
Cc1ccc(-n2ccnc(SCC(=O)NC3CCCCC3)c2=O)cc1F	none
CNc1nc(NCc2ccc(C)cc2C)c2sccc2n1	none (no result: MITF TRPM1 inh)
CCN(CC)CCNC(=O)c1ccc(NC(=O)c2ccc(Cl)c(S(=O)(=O)N3CCCCCC3)c2)cc1	Peg3 promoter 87.6
O=C(C1CCCN1S(=O)(=O)c1ccc(Cl)cc1)N1CCCCC1 (configuration not stated)	none
CCOCCn1ccc2c(OCC(=O)Nc3ccc(OC)c(OC)c3)cccc2c1=O	none
Cc1n[nH]c(=S)n1/N=C/c1c(O)ccc2ccccc12	Peg3 promoter 57
Cc1ccc(S(=O)(=O)Cc2nnnn2-c2ccccc2)cc1	none
COc1cc(CNc2ncnc3c2ncn3[C@H]2CN(CCc3ccccc3)C[C@@H](CO)O2)cc(OC)c1OC	none (no result: MITF TRPM1 inh)
Cc1cc(C(=O)c2ccccc2)c(NC(=O)CN2CCOCC2)s1	none
N#C/C(=C/c1cn(-c2ccccc2)nc1-c1cccc(S(=O)(=O)N2CCOCC2)c1)C(=O)NCc1ccco1	KKLEB tox -57.3, CF NFkB block 50.7
CCc1ccc(S(=O)(=O)/N=C2\C=C(Nc3ccc(O)cc3)C(=O)c3ccccc32)cc1	HIF-2a inh 68.6, Shn3 inh set2 94.8, Peg3 promoter 103.6, MITF TRPM1 inh 99.9, KKLEB tox -88.2, CF NFkB block 99.4
CCN(CC)C(=O)C1=C(C)N(CCCN2CCCC2=O)C(=O)C(CC(=O)NCc2cccc3ccccc23)C1 (configuration not stated)	none (no result: MITF TRPM1 inh)
CCOC(=O)N1CCN(C(=O)c2cc(-c3ccc(OCC)cc3)nc3ccccc23)CC1	KKLEB tox -75
Cc1ccc(/C=C2\SC(=S)N(CCCC(=O)Nc3cccnc3)C2=O)cc1	HIF-2a inh 70
O=C(NC1CCCCCC1)C1CC(=O)N(c2ccc(Cl)cc2)C1 (configuration not stated)	none
COc1ccc(S(=O)(=O)N2CCOCC2)cc1NC(=O)COC(=O)CC1CC2CCC1C2 (configuration not stated)	Shn3 inh set2 87
CC(=C\c1ccccc1)/C=C1/SC(=S)N(CCC(=O)O)C1=O	HIF-2a inh 81
Cc1cc(N2CCCC2)nc2ccc(NC(=S)NCCCN3CCC(C)CC3)cc12	Peg3 promoter 98
N=c1n(CCCOc2ccc(Br)cc2)c2ccccc2n1CC(N)=O	Peg3 promoter 60.0 (no result: Shn3 inh set2)
CC1=CC(=O)C(C(C)C)=C/C1=C(\c1cc(C(C)C)c(OP(=O)(O)O)cc1C)c1ccccc1C(=O)O	Peg3 promoter 67
Cc1cc(N/N=C/c2ccc(O)c(C)c2O)nc(-c2ccccc2O)n1	Peg3 promoter 69, KKLEB tox -102, CF NFkB block 104

Screening data as filed in PubChem.
